Compound activity as filed in PubChem.
tim23-1 inh – inhibits growth of tim23-1 mutant yeast. inhibition, % at 20 µM. S. cerevisiae tim23-1 growth, BacTiter-Glo luminescence, 24 h. AID 463212. 330,000 compounds, 1.3% hits;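 active = growth inhibition of the mutant yeast at or above 50%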;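 note: temperature-sensitive mutant grown at 25 °C; plate controls were DMSO-treated mutant yeast for no effect and medium wells lacking yeast for full effect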
tim10-1 inh – growth inhibitors of tim10-1 mutant yeast; S. cerevisiae tim10-1 ts strain growth, BacTiter-Glo, 24 h; inhibition, % at 20 µM; 330,000 compounds, 2.2% hits; AID 463190;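 active = inhibition of at least 40%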;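 note: mutant grown at 25 °C; 0% = DMSO wells with yeast and 100% = wells holding no yeast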
PfHsp90 yeast 2 – reduces growth (ATP signal) of yeast expressing P. falciparum Hsp90; S. cerevisiae expressing PfHsp90, BacTiter-Glo ATP, 48 h; yeast lacking PDR1 and PDR3 efflux regulators; inhibition, % at 9.4 µM; 310,000 compounds, 0.32% hits; AID 504621;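 active = every replicate shows inhibition above about 80%, whatever the replicate mean, limit read from the data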;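 note: 0% = DMSO neutral controls and 100% = 20 µM radicicol positive controls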
SKKanGAS inh – inhibitors of SKKanGAS S. pyogenes growth in kanamycin (SK-promoter or general growth effect). inhibition, % at 7.5 µM. 300,000 compounds, 1.3% hits. BacTiter-Glo, 6 h. AID 1662;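 active = mean replicate score, as percent of positive control median, at least 50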;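 note: strain carries kanamycin resistance gene driven by streptokinase promoter and grows in 40 µg/ml kanamycin; loss of luminescence reflects streptokinase promoter inhibition or plain growth inhibition; 0% = median of DMSO wells and 100% = positive control at its reference dose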
TIM10 inh – TIM10 yeast growth inhibition; S. cerevisiae TIM10 strain growth, BacTiter-Glo luminescence, 24 h; inhibition, % at 10 µM; 330,000 compounds, 1.4% hits;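 active = inhibition of 40% or more at the single tested concentration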;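 note: wild-type TIM10 isogenic control strain grown at permissive 25 °C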
EBI2 antag – blocks human EBI2 receptor beta-arrestin signaling. EBI2 beta-arrestin recruitment, luminescence, 7a,25-OHC stimulated. inhibition, % at 5 µM. 360,000 compounds, 0.81% hits. AID 651636; in the data active = inhibition above about 38%;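 note: enzyme fragment complementation signal reports receptor beta-arrestin coupling in cells; 0% = agonist plus DMSO wells and 100% = wells without agonist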
Target sequence (P32249 whole entry, looked up, the tested form may be a part): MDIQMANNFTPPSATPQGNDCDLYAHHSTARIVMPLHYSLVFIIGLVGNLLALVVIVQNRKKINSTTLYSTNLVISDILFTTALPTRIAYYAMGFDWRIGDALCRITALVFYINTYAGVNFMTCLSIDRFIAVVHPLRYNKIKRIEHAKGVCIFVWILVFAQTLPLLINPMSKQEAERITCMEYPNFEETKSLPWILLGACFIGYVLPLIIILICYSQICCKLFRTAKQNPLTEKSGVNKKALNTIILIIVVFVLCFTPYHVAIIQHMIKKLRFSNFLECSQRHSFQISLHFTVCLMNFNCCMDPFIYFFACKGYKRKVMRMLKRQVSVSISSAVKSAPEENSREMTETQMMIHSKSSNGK
tim10-1 confirm – tim10-1 yeast growth inhibition, confirmed. shares compounds with tim10-1 inh. S. cerevisiae tim10-1 ts strain growth, BacTiter-Glo, 24 h. inhibition, % at 20 µM. 7,400 compounds, 56% hits;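 active = inhibition of yeast growth at or above a set limit in either of two repeat tests at 20 µM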;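 note: tim10-1 mutant grown at permissive 25 °C to find synthetic lethal compounds; 0% = DMSO yeast wells and 100% = medium wells without yeast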
tim10 confirm – TIM10 yeast growth inhibition, confirmed. shares compounds with TIM10 inh. S. cerevisiae tim10 strain growth, BacTiter-Glo luminescence, 24 h. inhibition, % at 10 µM. 4,600 compounds, 63% hits;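 active = inhibition of yeast growth at or above a set limit in either of two replicates at 10 µM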;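 note: this counterscreen used the strain with wild-type TIM10; 0% = yeast with DMSO and 100% = medium wells lacking yeast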
tim23-1 confirm – tim23-1 yeast growth inhibition, confirmed. shares compounds with tim23-1 inh. S. cerevisiae tim23-1 growth, BacTiter-Glo luminescence, 24 h. inhibition, % at 20 µM. 4,400 compounds, 83% hits. AID 463218;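 active = inhibition above about 39% in either of two replicate wells at 20 µM, limit read from the data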;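 note: temperature-sensitive tim23-1 mutant grown at 25 °C; 0% = DMSO wells with yeast and 100% = medium wells without yeast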
* marks the source's active call; other numbers are inactive results; · = not tested or not shown. This is a sample that favours compounds with a hit; in the whole collection about 4.7% have one here.

SMILES	tim23-1 inh	tim10-1 inh	PfHsp90 yeast 2	SKKanGAS inh	TIM10 inh	EBI2 antag	tim10-1 confirm	tim10 confirm	tim23-1 confirm
CCCCCCN1C[C@H](O)[C@@H](n2cc(-c3ccc(F)cc3)nn2)C[C@@H]1c1ccccc1	·	·	·	·	·	12	·	·	·
N/C(Cc1ccc(Cl)c(Cl)c1)=N\OC(=O)c1cccs1	62*	56*	104*	7	86*	-22	-4	84*	42*
Cc1cc(C)cc(OC(=O)CS(=O)c2ccc(C(F)(F)F)cc2[N+](=O)[O-])c1 (configuration not stated)	66*	51*	-46	11	31	13	28*	·	68*
Cc1ccc(/C(N)=N/OC(=O)CCc2ccccc2)cc1	75*	46*	-25	5	55*	7	49*	60*	61*
Cc1nc2c(Br)cc(Br)cc2cc1O	76*	71*	-9	-2	50*	-1	61*	45*	83*
Cc1c(Cl)cccc1NC(=O)Nc1cc(C(C)(C)C)on1	59*	59*	-14	14	29	10	26*	·	45*
CCOC(=O)c1ccc(NC(=O)c2cc3c(s2)CCC3)cc1	15	6	-18	5	3	12	·	·	·
COc1cccc(C(=O)Nc2cc(C(F)(F)F)ccc2Cl)c1	30	31	-13	-7	27	-3	·	·	·
C/C(=N/NC(=O)C1CCCCC1)c1ccc([N+](=O)[O-])cc1	11	13	-10	0	3	-7	·	·	·
COc1cccc(NC(=O)CSc2nnnn2C2CCCC2)c1	11	-12	43	-1	13	7	·	·	·
Cc1ccc(OCCN2C(=O)c3ccccc3C2=O)c(C)c1	-5	4	·	5	-4	12	·	·	·
CSc1ccc(/C=C/C(=O)Nc2ccccc2)cc1	34	4	31	·	39	28	·	·	·
CC1CCCC(C)N1C(=O)c1cccc2c1-c1ccccc1/C2=N/O (configuration not stated)	50*	42*	-3	·	26	4	39*	·	44*
O=C1C=CC(=O)N1N(c1ccccc1)c1ccccc1	55*	65*	96*	3	54*	2	67*	61*	47*
S=c1[nH]nc(C2CCCCC2)n1/N=C/c1ccccc1Br	52*	42*	-16	16	35	-12	26	·	63*
O=C(COC(=O)c1ccc2c(c1[N+](=O)[O-])C(=O)c1ccccc1C2=O)NC1CC1	76*	80*	-43	·	60*	1	64*	46*	73*
NS(=O)(=O)c1ccc(N/N=C/c2cn(-c3ccccc3)nc2-c2cccs2)c([N+](=O)[O-])c1	6	14	·	13	36	21	·	·	·
O=C(CCCn1nnnc1CN1CCOCC1)N1CCN(c2ccccc2F)CC1	7	-2	-9	1	-6	0	·	·	·
CCNc1sc(C(=O)c2cccs2)c(N)c1C#N	2	-3	5	-10	9	-4	·	·	·
COc1ccc2oc(/C=C/N(C)C)c(C(=O)c3ccc(Cl)cc3)c2c1	50*	45*	112*	27	29	15	21	·	51*
CSc1cccc(NC(=O)c2ccc(CN3CCc4ccccc4C3)cc2)c1	4	9	3	13	16	1	·	·	·
CC(C)(C)c1ccc(C(=O)Nc2cccc3c(=O)[nH][nH]c(=O)c23)cc1	·	·	12	10	·	2	·	·	·
O=S1(=O)C=C(Oc2ccc(F)cc2)c2ccccc21	20	3	-29	0	-3	-16	·	·	·
Cc1ccc(C2CN(C)C3(C(=O)Nc4ccccc43)C23COc2ccccc2C3=O)cc1 (configuration not stated)	53*	45*	-11	-19	29	10	37*	·	47*
CCOc1ccc(OCCC(=O)N(CC)CC(=O)Nc2ccccc2OC)cc1	·	·	-24	·	·	2	·	·	·
SMILES	tim23-1 inh	tim10-1 inh	PfHsp90 yeast 2	SKKanGAS inh	TIM10 inh	EBI2 antag	tim10-1 confirm	tim10 confirm	tim23-1 confirm
CCCCC(CCC(=O)O)(C(=O)OCC)c1csc(Nc2ccc(OCC)cc2)n1 (configuration not stated)	28	4	10	-10	-12	-1	·	·	·
CN(C)C(CNC(=O)c1ccc(S(=O)(=O)Nc2ccccc2F)cc1)c1ccco1 (configuration not stated)	0	-8	-8	·	-4	-1	·	·	·
O=C(/C=C/Sc1ccccc1)c1ccc(Cl)cc1	59*	51*	9	0	37	21	47*	·	46*
NNC(=O)/C(=N/Nc1ccccc1)S(=O)(=O)c1ccc(Cl)cc1	69*	56*	-3	74*	17	7	49*	·	59*
CC(=O)Nc1ccc(Oc2nc(-c3cccnc3)nc3sc4c(c23)CCCC4)cc1	1	2	0	-7	4	-14	·	·	·
O=C(c1ccc(-c2ccc([N+](=O)[O-])cc2)o1)N1CCCCCCC1	76*	59*	-55	·	63*	16	55*	69*	53*
O=C1c2c(Br)c(Br)c(Br)c(Br)c2C(=O)N1c1ccccn1	86*	76*	-14	-5	69*	0	75*	75*	58*
O=C(N/N=C/c1ccsc1)c1cc2ccccc2o1	56*	46*	-8	1	55*	-4	-4	48*	67*
COc1ccc(CNC(=O)c2ccccc2NC(=O)C2=C(C)OCCS2)cc1	·	·	·	·	·	-1	·	·	·
CCn1c(SCc2nc(-c3ccccc3)no2)nnc1-c1ccco1	5	22	18	-13	-1	8	·	·	·
CCOC(=O)C1CSc2[nH]c(=O)sc2C1c1ccccc1 (configuration not stated)	37	40	-7	2	21	-1	16	·	·
CCC(=O)Nc1cccc(-c2csc(-c3ccccc3)n2)c1	55*	40*	6	5	52*	5	35*	-5	60*
CC(=O)Nc1ccc(NC(=O)c2ccc(OCc3c(C)noc3C)cc2)cc1	-15	-5	-12	·	-18	3	·	·	·
